Reference: PubChem BioAssay (NCI)
The panel holds about 79,000 compounds, 15% with a hit somewhere; the sample as a whole holds those more often. A number with no mark means an inactive call. Active and inactive are the calls of the source. No stated cut-off is given here; in the data, active means growth inhibition above about 70%; inactive means the rest.

Columns and labels:
[1] = NCI Yeast Anticancer Drug Screen. Data for the rad50 strain (AID 155);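 further: 0% = growth of vehicle-only cultures of the same strain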; conditions: S. cerevisiae rad50 strain growth inhibition, active compounds read high; at 50.0 µM unless noted
Procedure, shortened: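 Inhibition values express reduced yeast growth in compound-treated cultures relative to vehicle-treated controls.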

[2] = NCI Yeast Anticancer Drug Screen. Data for the mec2-1 strain (AID 157); conditions: S. cerevisiae mec2-1 strain, active compounds read high; at 50.0 µM unless noted
Procedure, shortened: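 Growth inhibition is read against vehicle-treated controls after compound exposure of the mec2-1 yeast strain, which is defective in DNA damage repair or cell cycle control.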

[3] = NCI Yeast Anticancer Drug Screen. Data for the sgs1 mgt1 strain (AID 161);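 further: 0% = growth of cultures given vehicle only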; conditions: S. cerevisiae sgs1 mgt1 strain, active compounds read high; at 50.0 µM unless noted
Procedure, shortened: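 Yeast cells carrying a defined DNA-repair defect were exposed to test compounds. Growth inhibition was measured relative to vehicle-treated controls.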

[4] = NCI Yeast Anticancer Drug Screen. Data for the cln2 rad14 strain (AID 165);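 further: 0% = growth equal to vehicle treated cultures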; conditions: S. cerevisiae cln2 rad14 strain, active compounds read high; at 50.0 µM unless noted
Procedure, shortened: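 Growth inhibition, relative to vehicle-treated controls, is the read-out. The test organism is a yeast strain with defined genetic alterations, cln2 rad14.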

[5] = NCI Yeast Anticancer Drug Screen. Data for the bub3 strain (AID 167); conditions: S. cerevisiae bub3 mutant strain, active compounds read high; at 50.0 µM unless noted
Procedure, shortened: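 Steps: expose the mutant yeast strain to compound; grow alongside vehicle-treated cultures; measure growth; express inhibition against the vehicle cultures.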

[6] = NCI Yeast Anticancer Drug Screen. Data for the mlh1 rad18 strain (AID 175); conditions: S. cerevisiae mlh1 rad18 strain growth inhibition, active compounds read high; at 50.0 µM unless noted
Procedure, shortened: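 Cells of a genetically altered yeast strain, deficient in DNA damage repair, were treated with compound. Their growth was then compared with that of vehicle-treated cultures to give inhibition.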

| Compound | growth inhibition [1] [%] | growth inhibition [2] [%] | growth inhibition [3] [%] | growth inhibition [4] [%] | growth inhibition [5] | growth inhibition [6] [%] |
| --- | --- | --- | --- | --- | --- | --- |
| CCO/C([O-])=N\[n+]1c(C)nc2cc3c(cc2c1C)OCO3 | 5.75 | 5.65 | 1.2 | 7.8 | 9% | 8.9 |
| O=C1OCC=C1Sc1ccccc1 | -1.7 | -8.05 | -13.4 | -7.7 | -2.4% | -8.8 |
| CN(C)CCOC(=O)C1C2CC3OC(=O)C1C3C2 (stereo not given) | -2.4 | -13.6 | 17.5 | -5 | 7.25% | -19.4 |
| Cc1ccc(C(=O)OCC(C)C)s1 | -6.6 | 1.35 | -25.8 | -40.8 | -6.55% | 13.4 |
| Oc1ccc(Br)cc1/C=N/c1nc2ccccc2s1.Oc1ccc(Br)cc1/C=N/c1nc2ccccc2s1.[Cu] | 38 | 40.9 | 0.05 | 15.3 | -0.25% | 43.5 |
| O=C(NO)Nc1ccccc1Cl | 6.45 | 9.45 | 10.5 | -1.65 | -4.25% | 8.9 |
| CCCCN(CCCC)CC(=O)NC(=O)c1ccccc1 | -9.55 | -5.55 | 3.35 | -38.5 | 10.8% | -14.3 |
| CC(O)C1(O)CCCCC1 (stereo not given) | -11.8 | -1.95 | -2.05 | -29.6 | -13.2% | -14.8 |
| C#CCOC(=O)c1ccccc1 | 1.15 | -5.15 | 0.6 | -24.2 | 3.5% | 0 |
| CCc1n[nH]c(=O)n1NC(=O)c1ccccc1C(=O)O | 15.8 | 11.8 | 15.2 | 20.6 | 25.9% | 16.2 |
| FC(F)(F)c1ccc(C2=CCCCC2)cc1 | 24.1 | 6.45 | 4.45 | 24.5 | -18.6% | 13.2 |
| CCOc1c(N=Nc2ccc(Cl)cc2Cl)c(C)nn1C(=S)SC | 41.4 | 16.1 | 25.9 | 15.5 | -0.45% | 19.6 |
| CN(C)CC[N+]1=Nc2cccc3cccc(c23)N1 | -6.85 | -8.6 | -2.4 | 1.55 | -6.2% | 3.9 |
| O=C1c2cc([N+](=O)[O-])ccc2-c2ccc3c4ccc5c6c(ccc(c7ccc1c2c73)c64)C(=O)c1cc([N+](=O)[O-])ccc1-5 | 14 | -10.6 | -3.15 | 21.4 | -35.2% | 26.1 |
| COc1ccc(-c2oc3c(CC(=O)O)cccc3c(=O)c2OC)cc1 | -8.75 | -15.3 | -25.3 | -14.4 | -12.7% | -12.3 |
| OCCN(CCO)c1ncnc2c1sc(=S)n2-c1ccccc1 | -0.05 | -32.3 | 1.15 | 7.9 | -5.65% | 7.5 |
| O=C(Cc1ccc(CC(=O)NCCCCc2ccccc2)cc1)NCCCCc1ccccc1 | 0.75 | -3.25 | -14.9 | -8.85 | -7.9% | 13.1 |
| CCCCCCCCOC(=O)Nc1ccc(S(=O)(=O)NC2CCCCC2)cc1 | 7.05 | -2.9 | 14.1 | 37.8 | 10.8% | 20.6 |
| CC(C(=O)O)N1C(=O)CNC1=O (stereo not given) | -1.85 | -4.05 | 1.15 | -37.6 | 1.25% | -12.8 |
| CCOC(=O)C12CCCC1(O)N(NC(N)=O)C(C)=C2C(=O)OC (stereo not given) | 10.2 | -5.1 | 3.05 | -69.1 | -11.9% | 6.2 |

| Compound | growth inhibition [1] [%] | growth inhibition [2] [%] | growth inhibition [3] [%] | growth inhibition [4] [%] | growth inhibition [5] | growth inhibition [6] [%] |
| --- | --- | --- | --- | --- | --- | --- |
| CN(C)c1ccc(NC(=O)C(c2ccccc2)c2ccccc2)cc1 | 6.8 | -14.6 | 0.4 | -23.8 | 4.35% | -12.9 |
| O=C1c2ccccc2C(=O)c2c1ccc1c3ccccc3n(-c3ccccc3)c21 | 7.4 | 4.2 | 18.4 | -5.2 | 6.65% | 15.7 |
| COc1ccc(/C=C2\N=C(c3ccc([N+](=O)[O-])cc3)OC2=O)cc1OC | -5.35 | -2.75 | -14.8 | -15.5 | 0.25% | -17.1 |
| ClC(Cl)(Cl)c1ncnc2nc[nH]c12 | -15.1 | -11.8 | 0.5 | 9.95 | -16.9% | 13.3 |
| O=C(c1ccc(Cl)cc1)c1ccc(OCCCOc2ccc(C(=O)c3ccc(Cl)cc3)cc2Cl)c(Cl)c1 | 9.55 | -7.95 | -2.35 | -46.9 | -20.3% | 2.15 |
| CCn1c(CCCc2nc3c([nH]2)c(=O)n(C)c(=O)n3C)nc2c1c(=O)n(C)c(=O)n2C | 6.65 | -38.8 | -45.1 | 33.2 | -40.7% | -15.3 |
| COc1cc(/C=C/C(=O)O)ccc1O | -6.1 | -17.1 | 16.1 | -48 | -12.3% | 17.6 |
| COc1cccc(C(=O)C2N=NCC2c2ccccc2)c1 (stereo not given) | -17.4 | -5 | 2 | -15.2 | 61.5% | 29.9 |
| Cc1ccc(C(=O)/C=C/c2cccc3ccccc23)cc1 | 16.1 | 3.65 | 21.5 | 4.25 | 9.95% | 3.95 |
| N#C/C(=C\c1ccc(Cl)cc1Cl)C(=O)N/N=C/c1ccc(Cl)cc1Cl | 62.8 | 37.8 | 27.8 | 58.2 | 98% (active) | 23.6 |
| Nc1nccs1 | -0.45 | -0.65 | 4.75 | 9.4 | -3.15% | 25.7 |
| OCC(O)COc1ccc(Cl)cc1 (stereo not given) | -5 | -12.8 | -1.25 | 2.05 | 6.4% | 9 |
| CCSC(=Nc1nc2ccc([N+](=O)[O-])cc2s1)SCC | 43.5 | 31.4 | 33.5 | 14.1 | 25.5% | 12.2 |
| c1ccc2c3c([nH]c2c1)CCCC3 | -1.6 | 1.2 | -10.2 | -31.4 | 11.5% | -1.25 |
| CC(=O)c1cccc(NC(=O)Nc2ccc(F)c([N+](=O)[O-])c2)c1 | 7.3 | 22.9 | 21.9 | 3.25 | 36.5% | 2.75 |
| Clc1nc(NCCc2ccccc2)c2ncn(-c3ccccc3)c2n1 | 52.9 | 47.2 | 34.1 | 12.9 | 68.2% | 42.8 |
| COC(=O)c1ccccc1NC(=O)Nc1ncccn1 | -5.3 | 2.4 | -7.2 | -10.1 | -11.2% | -11.5 |
| CCOC(=O)COc1ccc(OC)c2c1C(=O)CCC2 | 21.1 | 16.7 | 6.15 | 29.2 | 10% | 15 |
| Nc1nc2ncc(COc3ccc(C(=O)O)cc3)nc2c(=O)[nH]1 | 18.8 | 3.2 | 31.6 | -16.1 | 53.2% | 13.6 |
| CCSC(SCC)=C1C(=O)N(c2ccccc2)N=C1C | -6.75 | -18.8 | -4.1 | 16.2 | 8.6% | 2.85 |
